VCAM1 pot: potentiators of TNFa-induced VCAM1 expression, primary screen, imaging, HUVEC, TNFa stimulus, immunofluorescence; AID 808, 2007; HUVEC TNFa-stimulated VCAM-1 immunofluorescence, high-content imaging; scaled per plate to unstimulated/TNFa-only wells; activation, % at 2 µM; 93,000 compounds, 0.19% hits;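 active = activation above the screen mean plus 3 SD, with well images confirming the hit on visual review, cut at about 28% in these data, passing the limit was not always enough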;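 also: signal is the number of cytoplasmic VCAM-1 stained grains per positive cell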
VCAM1 pot conf: potentiators of TNFa-induced VCAM1 expression, confirmation, imaging, HUVEC, triplicate retest. activation, % at 2 µM. HUVEC TNFa-stimulated VCAM-1 immunofluorescence imaging. 230 tested, under 10 active. shares compounds with VCAM1 pot;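 active = activation above 30% in triplicate retests at 2 µM, then confirmed by visual review of the well images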;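 also: scaled per plate between unstimulated and TNFa-stimulated DMSO control wells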
Active calls of the source: *. The full list was thinned out, with hits kept by preference.

What do the screens show for `Cn1c(SCC(=O)Nc2ccccc2)nnc1-c1ccc(NC(=O)CCc2ccccc2)cc1`?
VCAM1 pot: 3.3

How did CCNC(=O)/N=C1/NC(=O)C(C(C)C)O1 (configuration not stated) do in these assays?
VCAM1 pot: -8.7

Results for Cc1cc(NCCN(C)C)n2nc(-c3cccs3)cc2n1 ?
VCAM1 pot: 40.9*; VCAM1 pot conf: -10.3

Results for CCOC(=O)C1CCN(Cc2c(F)cccc2Cl)CC1 ?
VCAM1 pot: 6.6

How did O=C(CN1C(=O)c2cccnc2C1=O)c1ccccc1 do in these assays?
VCAM1 pot: 7.8

How did CC1CCCC(NC(=S)Nc2ccc(SC(F)F)cc2)C1C (configuration not stated) do in these assays?
VCAM1 pot: -3.4

Results for Cc1cc(C)n(-c2ccc(C(=O)Oc3ccc4c(c3)OCO4)cc2)n1 ?
VCAM1 pot: 22.9

Results for CC(=O)Oc1ccc(C(=O)Nc2ccc3c(c2)C(=O)N(CCC(=O)O)C3=O)cc1 ?
VCAM1 pot: -5.2

How did CC1=CN2C(=NC(=O)CC2(C)C(=O)N(CC(=O)NC2CCCC2)c2ccccc2C)C=C1 (configuration not stated) do in these assays?
VCAM1 pot: -7.7

Results for Cc1nc(SCC#N)c2c(C)c(C)sc2n1 ?
VCAM1 pot: -2.9

What do the screens show for `O=C(NC12CC3CC(CC(C3)C1)C2)c1cncc(O)c1`?
VCAM1 pot: 1.5

What do the screens show for `CCC(=O)Nc1sc2c(c1C(N)=O)CCC2`?
VCAM1 pot: 113.9*; VCAM1 pot conf: -8.2

Results for COC(=O)c1ccc(C)c(NS(=O)(=O)c2ccc(OC)cc2)c1 ?
VCAM1 pot: 31.6*; VCAM1 pot conf: -59.2

What do the screens show for `CCOC(=O)C1CCCN(Cc2sccc2C)C1` (configuration not stated)?
VCAM1 pot: -6.9

What do the screens show for `CCC(=O)NC(Nc1cccc(C)n1)(C(F)(F)F)C(F)(F)F`?
VCAM1 pot: 6.0

Results for CCOC(=O)C(C)n1cnc2c(cnn2-c2ccc(Cl)cc2)c1=O (configuration not stated) ?
VCAM1 pot: -2.6

What do the screens show for `CCOc1cc(N2CCOCC2)c(OCC)cc1NC(=O)CC12CC3CC(CC(C3)C1)C2`?
VCAM1 pot: 3.2

How did O=C(NCc1ccco1)c1n[nH]c(=O)c2ccccc12 do in these assays?
VCAM1 pot: -5.4

Results for O=C(COC(=O)C1CC(=O)N(c2nc(-c3ccccc3)cs2)C1)c1ccccc1 (configuration not stated) ?
VCAM1 pot: 55.1*; VCAM1 pot conf: -11.5

How did COc1ccc(CNC(=O)COC(=O)C2=COCCO2)cc1 do in these assays?
VCAM1 pot: -8.8

What do the screens show for `CCOC(=O)C1CCN(C(=O)C2CCN(c3nc4ccc(OC)cc4s3)CC2)CC1`?
VCAM1 pot: 114.0*; VCAM1 pot conf: -3.2

Results for CN1CCCCc2c1[nH]c1ccccc1c2=O ?
VCAM1 pot: -85.8

How did CCOC(=O)N1CCN(C(=O)C2CCC(CNS(=O)(=O)c3ccccc3)CC2)CC1 (configuration not stated) do in these assays?
VCAM1 pot: -9.7

What do the screens show for `CCCn1nnc(NC(=O)COc2ccc(C3CCCCC3)cc2)n1`?
VCAM1 pot: 67.8*; VCAM1 pot conf: -14.2

How did O=C(CSc1ccc2c(c1)OCCO2)NCC1CCCO1 (configuration not stated) do in these assays?
VCAM1 pot: 3.3

What do the screens show for `O=C(CN1C(=O)c2ccccc2C1=O)NCC1COc2ccccc2O1` (configuration not stated)?
VCAM1 pot: -16.8

What do the screens show for `CCc1ccc(C(=O)COC(=O)c2cccc(N3C(=O)c4c(C)nc5ccccc5c4C3=O)c2)cc1`?
VCAM1 pot: -9.1
